Reference: PubChem BioAssay (NCI)
Compounds without any hit were thinned out: in the full panel of roughly 83,000, 20% have a hit.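 Assay: single dose, 48 h. Readout: percent growth (0 = no net growth; negative = cell death). Active: <10.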 The source made the active and inactive calls.

Legend:
Assay in all cases: NCI-60 one-dose screen, 48 h (100 = growth as untreated, 0 = no growth, -100 = all killed)
Settings in all cases: 10 µM unless noted
SK-MEL-2 melanoma = test system: SK-MEL-2 melanoma
EKVX NSCLC = test system: EKVX NSCLC
SN12C renal = test system: SN12C renal
UO-31 renal = test system: UO-31 renal
TK-10 renal = test system: TK-10 renal
ACHN renal = test system: ACHN renal
CAKI-1 renal = test system: CAKI-1 renal
A498 renal = test system: A498 renal
CCRF-CEM leukemia = test system: CCRF-CEM leukemia
MOLT-4 leukemia = test system: MOLT-4 leukemia
SR leukemia = test system: SR leukemia
RPMI-8226 leukemia = test system: RPMI-8226 leukemia
OVCAR-8 ovarian = test system: OVCAR-8 ovarian
OVCAR-5 ovarian = test system: OVCAR-5 ovarian
OVCAR-4 ovarian = test system: OVCAR-4 ovarian
SK-OV-3 ovarian = test system: SK-OV-3 ovarian
IGROV1 ovarian = test system: IGROV1 ovarian
OVCAR-3 ovarian = test system: OVCAR-3 ovarian
HS 578T breast = test system: HS 578T breast
NCI/ADR-RES ovarian = test system: NCI/ADR-RES ovarian

Measured: growth

Nc1c(C(=O)Nc2cccc3c2OCCO3)sc2nc3c(cc12)CN(Cc1ccccc1)CC3
inactive: SK-MEL-2 melanoma 56.2% | EKVX NSCLC 83.3% | SN12C renal 87.2% | UO-31 renal 60.4% | TK-10 renal 96.8% | ACHN renal 77.2% | CAKI-1 renal 55.3% | A498 renal 37.9% | CCRF-CEM leukemia 36.3% | MOLT-4 leukemia 52.5% | SR leukemia 35.5% | RPMI-8226 leukemia 77.5% | OVCAR-8 ovarian 87.7% | OVCAR-5 ovarian 95.3% | OVCAR-4 ovarian 74.5% | SK-OV-3 ovarian 89.2% | IGROV1 ovarian 60.7% | OVCAR-3 ovarian 26.7% | HS 578T breast 66% | NCI/ADR-RES ovarian 53%

CCN(C(=O)CN1CCN(c2cc3c(cc2F)c(=O)c(C(=O)O)cn3CC)CC1)c1nc(-c2ccccc2)cs1
inactive: EKVX NSCLC 21.2% | UO-31 renal 12.4% | TK-10 renal 14.6% | CAKI-1 renal 11.7% | CCRF-CEM leukemia 14% | MOLT-4 leukemia 11.4% | OVCAR-5 ovarian 35.6% | IGROV1 ovarian 23.3% | OVCAR-3 ovarian 16.8% | HS 578T breast 13.6%
active: SK-MEL-2 melanoma -15.3% | SN12C renal 2.74% | ACHN renal 8.13% | A498 renal -6.64% | SR leukemia -11% | RPMI-8226 leukemia -3.49% | OVCAR-8 ovarian 7.67% | OVCAR-4 ovarian 3.24% | SK-OV-3 ovarian -2.59% | NCI/ADR-RES ovarian 5.3%

CC[C@]12C=CCN3CC[C@@]4(c5ccc(OC)cc5N(C)[C@H]4[C@@](O)(C(=O)OC)[C@@H]1OC(=O)CCC(=O)N[C@@H](Cc1c[nH]c4ccccc14)C(=O)OC)[C@@H]32
inactive: SK-MEL-2 melanoma 54.4% | EKVX NSCLC 93.3% | SN12C renal 71.5% | UO-31 renal 83% | TK-10 renal 87.4% | ACHN renal 93% | CAKI-1 renal 108% | A498 renal 83.4% | CCRF-CEM leukemia 28.9% | OVCAR-8 ovarian 93.9% | OVCAR-5 ovarian 90.8% | OVCAR-4 ovarian 89.9% | SK-OV-3 ovarian 100% | IGROV1 ovarian 101% | OVCAR-3 ovarian 86.4% | HS 578T breast 79.4% | NCI/ADR-RES ovarian 105%
active: MOLT-4 leukemia -35.5% | SR leukemia -43.1% | RPMI-8226 leukemia -33.4%

CNCCCn1c2c(c3ccc([N+](=O)[O-])cc3c1=O)C(=O)c1cc(OC)cnc1-2
inactive: HS 578T breast 15.6%
active: SK-MEL-2 melanoma -43.9% | EKVX NSCLC 4.21% | SN12C renal -29.7% | UO-31 renal -78.4% | TK-10 renal -23.9% | ACHN renal -65.2% | CAKI-1 renal -83.4% | A498 renal -97% | CCRF-CEM leukemia -31.9% | MOLT-4 leukemia -10.9% | SR leukemia 2.17% | RPMI-8226 leukemia -25.9% | OVCAR-8 ovarian -14.9% | OVCAR-5 ovarian 1.76% | OVCAR-4 ovarian -25.9% | SK-OV-3 ovarian -15.8% | IGROV1 ovarian 0.722% | OVCAR-3 ovarian -45.1% | NCI/ADR-RES ovarian -28.8%

O=C(CN1CCN(c2cc3c(cc2F)c(=O)c(C(=O)O)cn3C2CC2)CC1)Nc1nc(-c2ccccc2)cs1
inactive: SK-MEL-2 melanoma 94.6% | EKVX NSCLC 91.4% | SN12C renal 71.2% | UO-31 renal 81.7% | TK-10 renal 82.9% | ACHN renal 89.5% | CAKI-1 renal 93.8% | A498 renal 65.2% | CCRF-CEM leukemia 79.1% | MOLT-4 leukemia 89% | SR leukemia 90.5% | RPMI-8226 leukemia 66.3% | OVCAR-8 ovarian 52.1% | OVCAR-5 ovarian 97.7% | OVCAR-4 ovarian 97.5% | SK-OV-3 ovarian 93.9% | IGROV1 ovarian 84.7% | OVCAR-3 ovarian 90.3% | HS 578T breast 60.5% | NCI/ADR-RES ovarian 92.7%

CC/C(Cc1ccccc1)=C(\c1ccc(OCCN2CCCC2)cc1)c1ccc(OC(C)=O)cc1
inactive: SK-MEL-2 melanoma 104% | EKVX NSCLC 80.3% | SN12C renal 83.4% | UO-31 renal 72.3% | TK-10 renal 88.7% | ACHN renal 89.7% | CAKI-1 renal 86.6% | A498 renal 87.9% | CCRF-CEM leukemia 88.1% | MOLT-4 leukemia 55.2% | SR leukemia 14.3% | RPMI-8226 leukemia 60.2% | OVCAR-8 ovarian 97.8% | OVCAR-5 ovarian 92.6% | OVCAR-4 ovarian 79% | SK-OV-3 ovarian 107% | IGROV1 ovarian 78% | OVCAR-3 ovarian 89.6% | HS 578T breast 85.5% | NCI/ADR-RES ovarian 75.5%

COc1ccc(S(=O)(=O)NCCCNc2nccc(-c3c(-c4cccc(N)c4)nc4sccn34)n2)cc1
inactive: SK-MEL-2 melanoma 113% | EKVX NSCLC 96.3% | SN12C renal 76.7% | UO-31 renal 76.4% | TK-10 renal 134% | ACHN renal 78.8% | CAKI-1 renal 77.5% | A498 renal 91.2% | CCRF-CEM leukemia 78.4% | MOLT-4 leukemia 75.5% | SR leukemia 86.4% | RPMI-8226 leukemia 84% | OVCAR-8 ovarian 93.5% | OVCAR-5 ovarian 134% | OVCAR-4 ovarian 97.1% | SK-OV-3 ovarian 112% | IGROV1 ovarian 87.1% | OVCAR-3 ovarian 94.5% | HS 578T breast 93.9% | NCI/ADR-RES ovarian 94.7%

CC(C)(C)n1cc(-c2ccnc(NCCNS(=O)(=O)c3ccccc3)c2)c(-c2cccc(O)c2)n1
inactive: SK-MEL-2 melanoma 68.8% | EKVX NSCLC 63.4% | SN12C renal 71.8% | UO-31 renal 61.3% | TK-10 renal 92% | ACHN renal 67.1% | CAKI-1 renal 63.8% | A498 renal 55.1% | CCRF-CEM leukemia 46.5% | MOLT-4 leukemia 38.2% | SR leukemia 27.3% | RPMI-8226 leukemia 22.2% | OVCAR-8 ovarian 67.2% | OVCAR-5 ovarian 78.4% | OVCAR-4 ovarian 60.6% | SK-OV-3 ovarian 88.4% | IGROV1 ovarian 76% | OVCAR-3 ovarian 74.4% | HS 578T breast 62.4% | NCI/ADR-RES ovarian 74.8%

Cc1ccc2cnc(N)c(C#Cc3cncc(C(=O)Nc4ccc(CN5CCN(C)CC5)c(C(F)(F)F)c4)c3)c2c1
active: SK-MEL-2 melanoma -62.1% | EKVX NSCLC -93.9% | SN12C renal -97.5% | UO-31 renal -93.3% | TK-10 renal -94.4% | ACHN renal -99.6% | CAKI-1 renal -95.1% | A498 renal -94.2% | CCRF-CEM leukemia -45% | MOLT-4 leukemia -54.8% | SR leukemia -31.2% | RPMI-8226 leukemia -31.4% | OVCAR-8 ovarian -85.4% | OVCAR-5 ovarian -89% | OVCAR-4 ovarian -88% | SK-OV-3 ovarian -17.5% | IGROV1 ovarian -59.8% | OVCAR-3 ovarian -97.6% | HS 578T breast -39.2% | NCI/ADR-RES ovarian -67.2%

O=C1O[C@H]([C@H](O)CO)C(O)=C1O
inactive: SK-MEL-2 melanoma 104% | EKVX NSCLC 110% | SN12C renal 104% | UO-31 renal 99.8% | TK-10 renal 104% | ACHN renal 93.9% | CAKI-1 renal 87.1% | A498 renal 94.3% | CCRF-CEM leukemia 109% | MOLT-4 leukemia 107% | SR leukemia 88.5% | RPMI-8226 leukemia 99.1% | OVCAR-8 ovarian 97% | OVCAR-5 ovarian 101% | OVCAR-4 ovarian 119% | SK-OV-3 ovarian 112% | IGROV1 ovarian 104% | OVCAR-3 ovarian 104% | HS 578T breast 117% | NCI/ADR-RES ovarian 96.6%

Oc1ccccc1N=Cc1c(O)ccc2ccccc12
inactive: SK-MEL-2 melanoma 62.4% | EKVX NSCLC 63.2% | SN12C renal 65.3% | UO-31 renal 57% | TK-10 renal 119% | ACHN renal 59.3% | CAKI-1 renal 47.6% | A498 renal 64.8% | CCRF-CEM leukemia 32.5% | MOLT-4 leukemia 37.1% | SR leukemia 37.5% | RPMI-8226 leukemia 26.5% | OVCAR-8 ovarian 97.8% | OVCAR-5 ovarian 87.3% | OVCAR-4 ovarian 74.8% | SK-OV-3 ovarian 84.6% | IGROV1 ovarian 58.9% | OVCAR-3 ovarian 64.2% | HS 578T breast 64.9% | NCI/ADR-RES ovarian 56.8%

NC1=CC(=O)C(=O)c2ccccc21
inactive: SK-MEL-2 melanoma 75.1% | EKVX NSCLC 76.2% | SN12C renal 84.2% | UO-31 renal 71.3% | TK-10 renal 114% | ACHN renal 85.2% | CAKI-1 renal 91.3% | A498 renal 101% | CCRF-CEM leukemia 93% | MOLT-4 leukemia 74.1% | SR leukemia 81.8% | RPMI-8226 leukemia 79.3% | OVCAR-8 ovarian 64.2% | OVCAR-5 ovarian 93.3% | OVCAR-4 ovarian 69.3% | SK-OV-3 ovarian 92.6% | IGROV1 ovarian 89.7% | OVCAR-3 ovarian 84.1% | HS 578T breast 99.5% | NCI/ADR-RES ovarian 58.7%

CN(C)c1ccc(/C=C(\C#N)c2nc3ccccc3s2)cc1
inactive: SK-MEL-2 melanoma 106% | EKVX NSCLC 89.5% | SN12C renal 104% | UO-31 renal 90.7% | TK-10 renal 121% | ACHN renal 101% | CAKI-1 renal 89.2% | A498 renal 112% | CCRF-CEM leukemia 81.8% | MOLT-4 leukemia 96.4% | SR leukemia 87.5% | RPMI-8226 leukemia 111% | OVCAR-8 ovarian 99.5% | OVCAR-5 ovarian 109% | OVCAR-4 ovarian 90.9% | SK-OV-3 ovarian 111% | IGROV1 ovarian 103% | OVCAR-3 ovarian 119% | HS 578T breast 104% | NCI/ADR-RES ovarian 107%

COc1cc(NCCCCN=C(N)N)c2ncccc2c1
inactive: SK-MEL-2 melanoma 27.3% | EKVX NSCLC 65.2% | UO-31 renal 90.3% | TK-10 renal 70.9% | ACHN renal 93.6% | CAKI-1 renal 98.2% | A498 renal 74.5% | CCRF-CEM leukemia 90.7% | MOLT-4 leukemia 67.5% | SR leukemia 116% | RPMI-8226 leukemia 87.7% | OVCAR-8 ovarian 60.8% | OVCAR-5 ovarian 86.7% | SK-OV-3 ovarian 88.3% | IGROV1 ovarian 56.8% | HS 578T breast 94% | NCI/ADR-RES ovarian 104%
active: SN12C renal -14.5% | OVCAR-4 ovarian -99.4% | OVCAR-3 ovarian 8.54%

Nc1c(C(=O)Nc2cccc3c2OCCO3)sc2nc3c(cc12)C(=O)CCC3
inactive: SK-MEL-2 melanoma 64.9% | EKVX NSCLC 24.7% | SN12C renal 41.3% | UO-31 renal 53% | TK-10 renal 73.3% | ACHN renal 55.4% | CAKI-1 renal 47.6% | CCRF-CEM leukemia 16.5% | MOLT-4 leukemia 57.6% | SR leukemia 36.3% | RPMI-8226 leukemia 33.7% | OVCAR-8 ovarian 51.8% | OVCAR-5 ovarian 36.1% | OVCAR-4 ovarian 71% | SK-OV-3 ovarian 70.5% | IGROV1 ovarian 48% | OVCAR-3 ovarian 16.2% | HS 578T breast 29.5% | NCI/ADR-RES ovarian 14.1%
active: A498 renal -1.97%
